Results on 40 sequences are retold here after the supplement of paper PMC6555819.

The test system of the first assay is RARb homodimer (NR concentration 270 nM). The assay can be described thus: PBM binding z-score (relative to random genomic background probes); higher = stronger binding; sequences stand for … in GC…GCGATTGACAGCGTAGAATGAAGG
In outline: (§1)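 Binding z-scores take random background probes as their reference. They come from custom Agilent 4×180K protein-binding microarrays incubated 1 h with ligand-free nuclear receptor dimers, with antibodies against each partner (one per run) detecting binding. Scanned fluorescence was regression-normalized.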
The sequence TTACGAAGGTGAAGGTCGTTGATCCCTCTGTAGA registered a PBM binding z-score of 1.84.
As to TAGTCTAGGTCATTCAGGGGCCAGTATAGAAAGC, the PBM binding z-score came to 3.57.
GCTTGTAGATCAAGGTTAAGAAAGACTAAGCTAA yielded a PBM binding z-score of 0.0928.
GCTGCTAGGTCAGGTGGGTCAGCTAACGGGTACG: the PBM binding z-score was determined as 3.64.
Take GATACAGGGTCAAGGCTAGAGTACGCGTATTGAT: the PBM binding z-score came to 3.75.
On the same count and under the same terms, the result for AACGAAAGGTCGAGGTGAGTATAGAGAAAGGGAA reads 2.86; that for AATACAGGGTAATCGTAGGCCAGAGTACGCACAG, 0.578.
On the same count and under the same terms, as for TCGAGTAGGTTAGTAGGGGCATTCAGCCAACATA, the figure is 0.576.
As for CCTGCTAGGGCATGGTCAGCTAATCTACAGTATG, the PBM binding z-score was determined as 0.406.
With ACAGACAGGTGAGTGAAAGTAACTCAGCTGGACG, the PBM binding z-score is -0.349.
Sequence CCTCGGAGGACAGAAGGTCAGGGCTGTCCGCTTT had a PBM binding z-score of 3.88.
The same measure, in the same setting: the result for CGTCCAAGGTCAATGCTAGTTCAGTGAAAGCATT reads 4.24.
The same measure, in the same setting: as for ATCTCTAGGTAAGCCTCAGTTCAGTGAAGAACGC, the figure is 0.726.
TCGAGTAGGTTAGTCGGGGCATTCAACCAACATA displayed a PBM binding z-score of 0.661.
Sequence CGAACTAGGACAAGGACAGTGAATCTCCGCACGC returned a PBM binding z-score of 0.532.
In turn, CGTCCAAGGTCAGAGAGGTCAGTGAGTGCCGAGT displayed a PBM binding z-score of 5.29.
Sequence ACAGACAGGTGCGTGAAGGTAACTCAGCTGGACG came in with a PBM binding z-score of -0.567.
The sequence GCTCGGAGGACCAGGTCAGAGCTTTGTCCGTAGA returned a PBM binding z-score of 1.34.
Same read-out and setting: the result for GTACCAAGGTGAATAGGTCGTTGCTGAGTAGGCG reads 1.71; that for TAGCCTAGGTCAAATCGGGCCAGTATACGCTATA, 2.7.
Still for that read-out and setting: the result for ACTATTAGTTGAAACGAGGGCAACCGATAGGTTG reads 1.25.
On the same count and under the same terms, the result for AGAATGAGGTTAAGAGCAGGGAAACAGAATACAT reads 0.878.
Take TTTCAAAGTTCAAAGGTAACGTAAGTATCCACAC: the PBM binding z-score turned out to be 3.87.
Same read-out and setting: the result for CGAACTAGGTCAGTACAGGACAGTGAAGGATGAT reads 2.51; that for AGGCAAAGTTCAGGACGAGGTAACGTAAAGCACG, 3.36; that for TTACAAAGGTGAAGGTCGTTGATCCCTCTGTAGA, 2.91.
The same measure, in the same setting: as for ACTAGTAGTTGAGACGAGGGCAACCGATAGGTTG, the figure is 1.26.
Same read-out and setting: as for TGTATGAGGTTATAAGATCAGGGAACGTTGCAAA, the figure is 0.472; as for CCTAGTTGGGCAAGGTCACACACGCTATAGGTAC, 3.9; as for ACAGACAGGTGTGTGAAGGTAACTCAGCTGGACG, -0.271.
For CAAACTTGGTCAAGAGGTCAAAGTCCGCTTCCCG, the PBM binding z-score is 4.85.
Same read-out and setting: as for CAAACTAGGTCACTGGAAGGTCAAAGTCCGCATG, the figure is 5.21.
The same measure, in the same setting: the result for GTACCAAGGCGAATAGGTCGTTGATGAGTAGGCG reads 0.278; that for TCTATTACTTGATTAGGGCAACCGAAACAGCGGA, 0.543.
TAGCCTAGGTTAGATCGGGCCAGTATACGCTATA gave a PBM binding z-score of -0.0792.
TCTAGTTGTTCACGGAGGTCACACACGACGGGTA showed a PBM binding z-score of 4.05.
As for CGAACGAGAGCATGAGTTGATAGCAAATGCCGAT, the PBM binding z-score is -0.657.
In the case of TTACCAAGGTGAAAGGTCGTTGACGCACGCCTTG, the PBM binding z-score came out at 2.87.
Sequence GCTGCTAGGTCAACCGATGGTCAGCTAAAGCTCG had a PBM binding z-score of 3.51.
On to ACTCGGAGGACAAAAGTCAGAGCTACGCCAGTGA, for which the PBM binding z-score came out at 0.442.

The test system of another assay is RARg:RXRa (NR concentration 270 nM, RXRa partner concentration 90 nM). The description is as above. In a few lines: as §1
With TTACGAAGGTGAAGGTCGTTGATCCCTCTGTAGA, the PBM binding z-score was 1.38.
Consider TAGTCTAGGTCATTCAGGGGCCAGTATAGAAAGC, for which the PBM binding z-score is 5.83.
As for GCTTGTAGATCAAGGTTAAGAAAGACTAAGCTAA, the PBM binding z-score amounted to 0.389.
Take GCTGCTAGGTCAGGTGGGTCAGCTAACGGGTACG: the PBM binding z-score came out at 3.41.
As for GATACAGGGTCAAGGCTAGAGTACGCGTATTGAT, the PBM binding z-score turned out to be 5.53.
For the sequence AACGAAAGGTCGAGGTGAGTATAGAGAAAGGGAA, the PBM binding z-score turned out to be 4.68.
Still for that read-out and setting: as for AATACAGGGTAATCGTAGGCCAGAGTACGCACAG, the figure is 0.923.
Same read-out and setting: the result for TCGAGTAGGTTAGTAGGGGCATTCAGCCAACATA reads 0.0411.
The same measure, in the same setting: as for CCTGCTAGGGCATGGTCAGCTAATCTACAGTATG, the figure is 0.464.
ACAGACAGGTGAGTGAAAGTAACTCAGCTGGACG: the PBM binding z-score was found to be 0.188.
CCTCGGAGGACAGAAGGTCAGGGCTGTCCGCTTT came in with a PBM binding z-score of 3.67.
As to CGTCCAAGGTCAATGCTAGTTCAGTGAAAGCATT, the PBM binding z-score is 6.18.
The same measure, in the same setting: as for ATCTCTAGGTAAGCCTCAGTTCAGTGAAGAACGC, the figure is 0.273; as for TCGAGTAGGTTAGTCGGGGCATTCAACCAACATA, 0.183.
In the case of CGAACTAGGACAAGGACAGTGAATCTCCGCACGC, the PBM binding z-score came to 0.083.
Regarding CGTCCAAGGTCAGAGAGGTCAGTGAGTGCCGAGT, the PBM binding z-score was found to be 6.35.
In turn, ACAGACAGGTGCGTGAAGGTAACTCAGCTGGACG displayed a PBM binding z-score of -0.319.
On the same count and under the same terms, as for GCTCGGAGGACCAGGTCAGAGCTTTGTCCGTAGA, the figure is 0.802; as for GTACCAAGGTGAATAGGTCGTTGCTGAGTAGGCG, 2.56; as for TAGCCTAGGTCAAATCGGGCCAGTATACGCTATA, 4.3.
Same read-out and setting: as for ACTATTAGTTGAAACGAGGGCAACCGATAGGTTG, the figure is 1.01; as for AGAATGAGGTTAAGAGCAGGGAAACAGAATACAT, 2.
Still for that read-out and setting: as for TTTCAAAGTTCAAAGGTAACGTAAGTATCCACAC, the figure is 6.29; as for CGAACTAGGTCAGTACAGGACAGTGAAGGATGAT, 2.64; as for AGGCAAAGTTCAGGACGAGGTAACGTAAAGCACG, 4.68.
Sequence TTACAAAGGTGAAGGTCGTTGATCCCTCTGTAGA showed a PBM binding z-score of 3.09.
Regarding ACTAGTAGTTGAGACGAGGGCAACCGATAGGTTG, the PBM binding z-score turned out to be 0.496.
As for TGTATGAGGTTATAAGATCAGGGAACGTTGCAAA, the PBM binding z-score came out at 1.82.
Still for that read-out and setting: as for CCTAGTTGGGCAAGGTCACACACGCTATAGGTAC, the figure is 4.2.
Still for that read-out and setting: as for ACAGACAGGTGTGTGAAGGTAACTCAGCTGGACG, the figure is -0.0907.
Regarding CAAACTTGGTCAAGAGGTCAAAGTCCGCTTCCCG, the PBM binding z-score was found to be 5.94.
The sequence CAAACTAGGTCACTGGAAGGTCAAAGTCCGCATG yielded a PBM binding z-score of 7.66.
The same measure, in the same setting: as for GTACCAAGGCGAATAGGTCGTTGATGAGTAGGCG, the figure is 0.265; as for TCTATTACTTGATTAGGGCAACCGAAACAGCGGA, 0.675.
On the same count and under the same terms, as for TAGCCTAGGTTAGATCGGGCCAGTATACGCTATA, the figure is -0.00796; as for TCTAGTTGTTCACGGAGGTCACACACGACGGGTA, 3.97; as for CGAACGAGAGCATGAGTTGATAGCAAATGCCGAT, -0.0472.
TTACCAAGGTGAAAGGTCGTTGACGCACGCCTTG yielded a PBM binding z-score of 4.52.
The sequence GCTGCTAGGTCAACCGATGGTCAGCTAAAGCTCG had a PBM binding z-score of 5.42.
The sequence ACTCGGAGGACAAAAGTCAGAGCTACGCCAGTGA gave a PBM binding z-score of 0.411.
